# Most compounds without a hit are left out; they make up all but 3.7% or so of the library.
# DRD3 agonist: qHTS of D3 Dopamine Receptor Agonist: qHTS. D(3) dopamine receptor (Homo sapiens), P35462. AID 652048, 2013. D3R DiscoveRx beta-arrestin cells, luminescence, 90 min. hit rate 0.58% among 410,000. max activation, %; in the data active means max activation above about 30%
#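 Agonist-mode cell screen: cells plated at 1500/well and incubated overnight at 37 °C, then exposed to library compounds for 90 min at 37 °C. Detection reagent was added for 30–60 min at room temperature, and luminescence was read.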
# D3 antag: qHTS of D3 Dopamine Receptor Antagonist: qHTS. D(3) dopamine receptor (Homo sapiens), P35462. D3R cells, DiscoveRx beta-arrestin luminescence, antagonist mode; hits give low values. max response, negative = inhibition, %. hit rate 2.5% among 360,000. AID 652054, 2013; in the data active means max response below about -50%; inconclusive means no clear call, values can overlap the other calls
#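 Cells expressing the human receptor were seeded at 1500 cells/well, incubated overnight at 37 degrees C in 5% CO2, then exposed to library compounds with dopamine controls for 90 minutes at 37 degrees C before luminescent detection.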
# BRCA1 expr act: qHTS Assay to Identify Small Molecule Activators of BRCA1 Expression; AID 624202, 2012; MCF7-BRCA1-FFLuc reporter, luminescence, 48 h; response scale: scaled: vehicle 0%, 10 µM genistein 100%; hit rate 1.1% among 380,000; Potency, µM (highest dose often 46.1 µM), usual class: activators; further: nearly all actives have a fitted effect of over 80% in size
#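 Reporter cells (MCF7, BRCA1 promoter-firefly luciferase) received library compounds across a concentration series for 48 h. End-point luminescence was measured and concentration-effect curves derived after normalization.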
# PTHR1 agonist: qHTS for PTHR1 Agonists: Primary Screen; Parathyroid hormone/parathyroid hormone-related peptide receptor (Homo sapiens), Q03431; HEK293 GP2 PTHR1 cells, GloSensor cAMP luminescence, 1 h; Potency, µM (doses to about 115 µM), hits mostly activators; hit rate 0.075% among 410,000; further: nearly all actives have a fitted effect of over 55% in size
# Target sequence (Q03431 whole entry, looked up): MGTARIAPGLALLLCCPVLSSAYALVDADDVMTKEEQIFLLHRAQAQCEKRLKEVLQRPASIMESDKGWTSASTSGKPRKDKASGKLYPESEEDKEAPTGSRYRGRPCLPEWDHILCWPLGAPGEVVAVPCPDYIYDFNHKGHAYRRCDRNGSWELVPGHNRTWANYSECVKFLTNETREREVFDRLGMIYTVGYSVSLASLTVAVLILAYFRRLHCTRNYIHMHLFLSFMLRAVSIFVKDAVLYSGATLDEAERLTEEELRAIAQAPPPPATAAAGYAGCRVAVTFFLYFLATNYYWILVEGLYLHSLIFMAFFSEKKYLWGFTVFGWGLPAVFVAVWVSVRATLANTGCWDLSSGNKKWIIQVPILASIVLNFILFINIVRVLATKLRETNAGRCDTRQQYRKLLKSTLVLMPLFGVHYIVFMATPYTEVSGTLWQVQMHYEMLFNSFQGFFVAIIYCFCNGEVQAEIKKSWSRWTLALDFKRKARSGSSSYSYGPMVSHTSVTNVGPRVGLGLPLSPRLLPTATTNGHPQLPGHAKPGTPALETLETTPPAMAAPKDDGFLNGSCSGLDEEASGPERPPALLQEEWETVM
#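 HEK-293-derived GP2 cells expressing PTHR1 and a GloSensor cAMP reporter, 3,000/well, plated overnight, given luciferin plus IBMX (each 0.5 mM as added) for 1 h at 37 °C, then compound for 1 h at 37 °C. Luminescence was read after 15 min at room temperature.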
# B2AR arrestin: qHTS assay of beta-arrestin-biased ligands of beta2-adrenergic receptor | Beta-2 adrenergic receptor (Homo sapiens), P07550 | beta-arrestin recruitment to beta2AR, cell-based reporter | Potency, µM (top dose mostly 46.1 µM), most hits filed as activators | hit rate 0.02% among 330,000; further: nearly all actives have a fitted effect of over 65% in size
# RGS4 inhibitor: Inhibitors of Regulator of G Protein Signaling (RGS) 4: qHTS; Regulator of G-protein signaling 4 (Homo sapiens), P49798; AID 504845, 2011; hit rate 0.039% among 390,000; Potency, µM (top dose mostly 114 µM), actives largely listed as inhibitors; Transcreener GDP fluorescence polarization, RGS4-accelerated GTP hydrolysis; further: nearly all actives have a fitted effect of over 75% in size
#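 MLSMR compounds (23 nl, pin-transferred) preincubated 10 min at room temperature with a 500nM (2x) first reagent, then RGS4 at 900nM (2x) plus Transcreener GDP mix added; fluorescence polarization (620/688 nm) read before and after 90 min at 30 °C.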
# A number is an active result; 0 = inactive; ? = inconclusive; - = not tested or not shown; [ ] = another dose, or the depositor's remark. Unless noted, the call rests on the fitted dose curve; in most records, active means well fitted curve in the direction sought with a large enough effect; inconclusive means small, poorly fitted or top-dose-only effect, or another doubt; inactive means no such curve, though single readings can be large; an effect the other way counts as inactive or inconclusive.
SMILES,DRD3 agonist,D3 antag,BRCA1 expr act,PTHR1 agonist,B2AR arrestin,RGS4 inhibitor
CC(=O)OC(C(=O)N1CCOCC1)c1c(F)cccc1F (stereo unspecified),0,0,0,0,0,0
CC1CCN(CCCNC(=O)c2cc3c(s2)-c2ccccc2OC3)CC1,0,-83,0,0,0,0
COc1ccc(-c2noc(-c3ccc(NCC4CCCO4)c([N+](=O)[O-])c3)n2)cc1 (stereo unspecified),0,-,0,0,-,0
CO/N=C/c1ccc(Sc2ccc(C)cc2)c([N+](=O)[O-])c1,0,0,0,0,0,0
Cn1cccc1CNCc1ccccc1Cl,0,-64,0,0,0,0
NC(=O)CC(NC(=O)c1ccccc1)c1ccc(NCc2ccccn2)c([N+](=O)[O-])c1 (stereo unspecified),0,0,0,0,0,0
Cc1ccc(S(=O)(=O)N/N=C/c2cccc([N+](=O)[O-])c2)cc1,0,0,0,0,0,0
COc1ccc(OC)c(S(=O)(=O)N(C)CC(=O)Nc2ccccc2OC)c1,0,0,0,0,-,0
O=c1cc(-c2ccc([N+](=O)[O-])cc2)c2cc3c(cc2[nH]1)OCCO3,36.3,0,0,0,0,0
CC(=O)c1ccc(S(=O)(=O)N2CCn3cccc3C2c2ccc(C)cc2)cc1 (stereo unspecified),0,-,-,0,-,0
CCOc1ccc(CN2CCC(n3nccc3NC(=O)CCCc3ccccc3)CC2)cc1,0,-55,0,0,0,0
CCOc1ccc(C(=S)NC2CCCCC2)cc1,0,0,10µM,0,0,0
Cc1cc(F)ccc1C(O)c1ncc(-c2ccccc2C(F)(F)F)[nH]1 (stereo unspecified),0,0,0,0,-,-
COc1cccc2cc(-c3cn4c(n3)sc3cc(F)ccc34)c(=O)oc12,0,-,-,0,-,0
CC(CN1CCOCC1)OC(=O)/C=C/c1ccccc1 (stereo unspecified),0,0,0,0,0,0
CCC(=O)Nc1ccc(NC(=O)c2ccco2)cc1,0,?,2.5µM,0,0,0
Cc1c(CCC(=O)N2CCC(C(=O)O)CC2)c(=O)oc2cc3oc4c(c3cc12)CCCC4,41.9,0,0,0,0,0
O=C(c1ccc2c(c1)OCO2)C1CCCN(Cc2cn[nH]c2-c2cccc(F)c2)C1 (stereo unspecified),0,0,0,0,0,0
COc1ccc(N2CCN(CC(O)COCc3ccccc3)CC2)cc1 (stereo unspecified),0,0,0,0,0,0
CCCc1cc(C(=O)Nc2cccnc2Cl)no1,0,0,0,0,0,0
O=C(Nc1ccc(F)c(F)c1)C(c1ccccc1)N1Cc2ccccc2C1=O (stereo unspecified),0,-,-,0,-,0
COC(=O)c1c(NC(=O)CCCOc2ccc(C)cc2)sc2c1C(C(=O)OC)CC2 (stereo unspecified),0,-,0,0,-,?
COc1cccc(CCNC(=O)c2cc(COc3ccc(C)c(C)c3)on2)c1OC,0,0,5.6µM,0,-,-
Cc1ccc(C(=O)Nc2ncccc2S(=O)(=O)c2ccccc2)cc1,0,0,?,0,0,0
Cc1cccnc1CNC(=O)C1(C)CCCN1CC(C)C (stereo unspecified),0,0,0,0,-,-
SMILES,DRD3 agonist,D3 antag,BRCA1 expr act,PTHR1 agonist,B2AR arrestin,RGS4 inhibitor
O=C(NCc1ccc2c(c1)OCO2)c1ccccc1Cl,0,0,0,0,-,0
O=C(NN1C(=O)NC2(CCCCC2)C1=O)c1ccc(-c2ccccc2Cl)o1,0,-52,0,0,0,0
Cc1cc(N/N=C/c2ccccc2)nc(N)n1,0,0,13µM,0,0,0[11.4 µM]
COc1ccc2c(c1)O[C@H](c1ccc3c(c1)OCO3)[C@@H](OC(=O)N[C@H]1CCCc3ccccc31)C2=O,54,0,0,0,0,0
CCn1cnc2c1c(=O)n(Cc1cccc(Br)c1)c(=O)n2Cc1ccccc1,35,0,0,0,0,?
O=C(CCn1c(=O)c2ccccc2n(Cc2cccnc2)c1=O)NCc1ccc2c(c1)OCO2,0,-59,0,0,0,0
Cn1c(=O)c2ncn(C)c2n(C)c1=O,0,0,0,0,-,0
O=[N+]([O-])c1cccc(COc2cccc(CN3CCOCC3)c2)c1,0,-65,0,0,-,0
COc1cc2cc(CCCOC(=O)CCC(=O)O)oc(=O)c2cc1OC,0,0,0,0,0,0
CC(C)NC(=O)c1csc([C@@H]2O[C@H](CO)[C@H](O)[C@H](O)[C@H]2O)n1,0,0,0,0,-,-
O=C(CSc1nc2ccccc2[nH]1)c1c[nH]c2ccccc12,0,-56,0,0,0,0
COc1cc(C2NC(=O)C(C#N)=C(S)N2c2ccccc2)ccc1OC(C)C (stereo unspecified),0,-67,0,0,0,0
Cc1ccc(NC(=O)c2cc3c([nH]c2=O)CC(C)(C)CC3=O)c(C)c1,0,-,-,0,-,0
CC(=O)Nc1ccc(S(=O)(=O)NCc2cn3c(C)csc3n2)cc1,0,-69,0,0,0,0
COc1ccc(OC)c(/C(O)=C/C(=O)C(=O)Nc2ccccc2OC)c1,0,-66.7,0,0,0,0
O=C(NCc1ccco1)c1ccc(CS(=O)c2ccccc2Cl)o1 (stereo unspecified),0,0,0,0,-,-
COc1ccc(NC(=O)c2c(-c3ccccc3)c(-c3ccccc3)nn(C)c2=O)c(OC)c1,0,-,-,0,-,0
Cc1c(C(=O)O)sc(S(=O)(=O)N2CCN(C(=O)Cc3ccccc3Cl)CC2)c1C(=O)O,0,?,0,0,0,?
O=C(O)C1=CC(=C(c2ccc(O)c(C(=O)O)c2)c2ccc(O)c(C(=O)O)c2)C=CC1=O,-,-,0,-,0,10.6µM
CC(=O)c1ccc(N(CC(=O)NC2CCS(=O)(=O)C2)S(=O)(=O)c2ccc(C)cc2)cc1 (stereo unspecified),0,0,0,0,0,0
Cc1cccc(N(C(=O)C(F)(F)F)C(C(=O)NC2CCCCC2)c2cccs2)c1 (stereo unspecified),0,0,0,0,0,0
COc1ccccc1C(=O)Nc1nnc(-c2ccccc2)s1,0,0,0,0,0,0
c1ccc2c(OCCCN3CCCCCC3)cccc2c1,0,-60.2,0,0,0,0
O=C(COC(=O)c1ccc(Cl)c(S(=O)(=O)NCc2ccccc2)c1)NCC1CCCO1 (stereo unspecified),0,0,0,0,0,0
c1ccc(Cn2ccnc2SCc2nnc(-c3ccccc3)o2)cc1,32.3,0,0,0,-,0
CC(C)(C)c1ccc(OCCSc2nc(-c3cccs3)nc3cc(=O)[nH]n23)cc1,37.1,-,-,0,-,0

# Screening results deposited in PubChem BioAssay by National Center for Advancing Translational Sciences (NCATS).
